In the supplement of paper PMC10981050:
Several values for one entry are separate records, joined by “and”; a condition that tells them apart may be missing. Identical values can stand only once. Counter-ions that a name gives are not always drawn.

Tests used:
Test in all cases: cell viability relative to vehicle control; higher = less cytotoxic
Settings in all cases: 10 µM
K562 = test system: K562
Outline: (§1)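 Four leukaemia lines, as CRISPR-edited mutant clones and isogenic wild-type clones, were tested against Selleck bioactive, kinase and epigenetic probe libraries after removal of identity-inconsistent compounds. Cells were exposed to a single 10 µM dose for 48 h, and CellTiter-Glo luminescence was then read. Viability was calculated relative to the on-plate vehicle control.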

MARIMO = test system: MARIMO
Outline: as §1

MOLM14 = test system: MOLM14
Outline: as §1

OCI-AML2 = test system: OCI-AML2
Outline: as §1

Compound	cell viability (K562; SRSF2 genotype: SRSF2 P95H/wt)	cell viability (K562; SRSF2 genotype: SRSF2 wt/wt) [%]	cell viability (MARIMO; SRSF2 genotype: SRSF2 P95H/wt) [%]	cell viability (MARIMO; SRSF2 genotype: SRSF2 wt/wt) [%]	cell viability (MOLM14; SRSF2 genotype: SRSF2 P95H/wt) [%]	cell viability (MOLM14; SRSF2 genotype: SRSF2 wt/wt) [%]	cell viability (OCI-AML2; SRSF2 genotype: P95H/wt) [%]	cell viability (OCI-AML2; SRSF2 genotype: wt/wt) [%]
CN(C)[C@@H]1C(=O)C(C(N)=O)=C(O)[C@@]2(O)C(=O)C3=C(O)c4c(O)ccc(Cl)c4[C@@](C)(O)[C@H]3C[C@@H]12 [Chlortetracycline HCl]	106% and 108%	107	105	108	105	105	102	103
CN(C)[C@@H]1C(=O)C(C(N)=O)=C(O)[C@@]2(O)C(=O)C3=C(O)c4c(O)cccc4[C@@](C)(O)[C@H]3[C@H](O)[C@@H]12 [Oxytetracycline (Terramycin)]	86.7% and 82.8%	85.9	90.8	87.4	87.5	88.3	84.5	90
CNCC(O)c1ccc(O)cc1 (stereo unspecified) [Synephrine HCl]	102% and 114%	108	110	99.8	104	111	108	101
O=c1ccc2cc3ccoc3c(O)c2o1 [Xanthotoxol]	91.6% and 88.5%	87.1	84.3	95.3	92.8	92.2	96.5	93.3
C=C(C)[C@H]1Cc2c(ccc3c2O[C@@H]2COc4cc(OC)c(OC)cc4[C@@H]2C3=O)O1 [Rotenone (Barbasco)]	12.8% and 22.4%	23.4	5.86	10.5	15.6	3.2	9.69	13.8
C[C@H]1CC[C@]2(NC1)O[C@H]1C[C@H]3[C@@H]4CC[C@H]5C[C@@H](O)CC[C@]5(C)[C@H]4CC[C@]3(C)[C@H]1[C@@H]2C [Tomatidine]	92.3% and 92%	90.7	86.8	94.8	90.7	93.3	96.5	93.5
CCCCCCC[n+]1ccc(-c2cc[n+](CCCCCCC)cc2)cc1 [DHBP dibromide]	51.7% and 49.9%	56.3	71	76.1	53.9	76.4	51.8	52.4
O=C(O)C(=O)CBr [Bromopyruvic acid]	99.8% and 89.6%	90.3	90	97.8	91.6	94.7	94.7	93.9
CN1[C@@H]2CC[C@H]1C[C@@H](OC(=O)C(CO)c1ccccc1)C2 (stereo partly specified) [Atropine sulfate monohydrate]	93.4% and 94.7%	100	104	112	100	105	100	99.6
C/C=C(\C)C(=O)N[C@@H](c1ccccc1)[C@@H](O)C(=O)O[C@H]1C[C@@]2(O)[C@@H](OC(=O)c3ccccc3)[C@@H]3[C@]4(OC(C)=O)CO[C@@H]4C[C@H](O)[C@@]3(C)C(=O)[C@H](OC(C)=O)C(=C1C)C2(C)C [Cephalomannine]	22.2% and 39.2%	31	7.43	5.47	9.27	2.7	7.08	10.9
Fc1cc(F)c2c(c1)[C@H]1C=CC[C@H]1C(c1cccnc1)N2 (stereo partly specified) [Golgicide A]	25.9% and 36.2%	32.3	14.1	27.5	46.3	68.2	12.2	22.5
CCN1CC2(OC(=O)c3ccccc3NC(C)=O)CCC(OC)C34C1C(CC23)C1(O)CC(OC)C2CC4C1(O)C2OC (stereo unspecified) [Lappaconitine]	99.3% and 109%	100	108	103	103	105	111	91.9
CCC1CN2CCC3(C(=O)Nc4ccccc43)C2CC1C(=COC)C(=O)OC (stereo unspecified) [Isorhychophylline]	95.3% and 96.3%	95.5	83.5	72	92.5	89.1	97.3	89.8
CNCC(=O)c1ccc(O)c(O)c1 [Adrenalone HCl]	97.4% and 92.4%	98.3	91.8	92.3	88.6	94	90.5	97.5
OC1CC2CCC(C1)N2 (stereo unspecified) [Nortropine Hydrochloride]	101% and 98.7%	101	102	107	97.2	102	105	94.8
O=C(O)c1nn(Cc2ccc(Cl)cc2Cl)c2ccccc12 [Lonidamine]	97% and 107%	101	107	97.7	98.1	95.6	99.5	92.2
CC(C)c1ccc2c(c1O)CC[C@H]1C3=C(CC[C@]21C)C(=O)OC3 [Triptophenolide]	70.5% and 80.3%	79.5	70.3	62.5	99.4	92	49	61.7
CCNC(=O)C[C@@H]1N=C(c2ccc(Cl)cc2)c2cc(OC)ccc2-n2c(C)nnc21	72.5% and 71.1%	73.3	38.9	41.3	30	28.7	24.7	37.5
N#CC(C#N)=NNc1ccc(OC(F)(F)F)cc1	16.2% and 15.8%	19.2	31.8	28	14.5	11.2	2.85	8.68
CN1CCN(c2nc3ccccc3nc2Cl)CC1	96.3% and 106%	98.8	93.1	103	105	109	107	102
CCC1(c2cccc(O)c2)CCCCN(C)C1 (stereo unspecified) [Meptazinol HCl]	96.2% and 101%	100	91	93.7	103	98.1	96.4	92.4

Compound	cell viability (K562; SRSF2 genotype: SRSF2 P95H/wt)	cell viability (K562; SRSF2 genotype: SRSF2 wt/wt) [%]	cell viability (MARIMO; SRSF2 genotype: SRSF2 P95H/wt) [%]	cell viability (MARIMO; SRSF2 genotype: SRSF2 wt/wt) [%]	cell viability (MOLM14; SRSF2 genotype: SRSF2 P95H/wt) [%]	cell viability (MOLM14; SRSF2 genotype: SRSF2 wt/wt) [%]	cell viability (OCI-AML2; SRSF2 genotype: P95H/wt) [%]	cell viability (OCI-AML2; SRSF2 genotype: wt/wt) [%]
CCOC(=O)Nc1ccc(NCc2ccc(F)cc2)cc1N [Retigabine]	98.5%	97.3	93.7	110	102	105	98.5	110
O=C1CCC[C@@H]2[C@H]3CCCN4CCC[C@@H](CN12)[C@@H]34 [Matrine ((+)-Matrine)]	94.4% and 112%	102	107	110	105	106	106	103
CN1[C@@H]2C[C@@H](OC(=O)[C@H](CO)c3ccccc3)C[C@H]1[C@@H]1O[C@@H]12 [Scopolamine hydrobromide]	97.1% and 95.9%	99.9	101	109	104	100	102	104
CCC1(c2ccc(N)cc2)CCC(=O)NC1=O (stereo unspecified) [Aminoglutethimide (Cytadren)]	98.1% and 103%	110	96.7	101	99.8	103	107	108
CC(C)=CCCC(C)(O)C1CCC2(C)C1C(O)CC1C3(C)CCC(OC4OC(CO)C(O)C(O)C4O)C(C)(C)C3CCC12C [(20R)Ginsenoside Rh2]	90.5% and 92.8%	96	101	102	102	96	98.5	106
Cc1ccccc1-n1c(CF)nc2ccc(N)cc2c1=O [Afloqualone]	88.1% and 90.6%	86.5	84.5	95.7	93.2	96.2	110	94.4
C[C@]12CC[C@H](O)C[C@@]1(O)CC[C@@H]1[C@@H]2CC[C@]2(C)[C@@H](C3=CC(=O)OC3)CC[C@]12O [Periplogenin]	8.32% and 13%	12.9	14.3	11.9	7.26	1.77	4.72	8.91
CCC(COC(=O)c1cc(OC)c(OC)c(OC)c1)(c1ccccc1)N(C)C (stereo unspecified) [Trimebutine]	94.7% and 99.7%	97.2	87.4	109	97.9	104	92.5	97.8
CCC(COC(=O)c1cc(OC)c(OC)c(OC)c1)(c1ccccc1)N(C)C (stereo unspecified) [Trimebutine maleate]	99% and 90.6%	98.2	87.9	90.3	88.9	98.2	89.9	97.4
Cc1cccc(Cc2c[nH]cn2)c1C [Detomidine HCl]	96.3% and 104%	96.5	103	95.3	105	106	110	93.1
CC(O)(CS(=O)(=O)c1ccc(F)cc1)C(=O)Nc1ccc(C#N)c(C(F)(F)F)c1 (stereo unspecified) [Bicalutamide (Casodex)]	95.5% and 101%	106	95.4	102	98.7	98.8	93.8	91.8
CC(C)=CCCC(C)(O)C1CCC2(C)C1C(O)CC1C3(C)CCC(O)C(C)(C)C3C(OC3OC(CO)C(O)C(O)C3O)CC12C [20(S)-Ginsenoside Rh1]	103% and 105%	101	106	110	102	106	107	115
NCCc1ccccc1 [2-Phenylethylamine hydrochloride]	105% and 104%	104	103	105	104	106	112	117
COc1ccc2c(c1OC)CN1CCc3cc4c(cc3C1C2)OCO4 (stereo unspecified) [Tetrahydroberberine]	86.9% and 87%	81.9	69.8	85	81.2	86.6	73	72.8
COC1=CC23CCN(C)C(Cc4ccc(OC)c(O)c42)C3=CC1=O (stereo unspecified) [Sinoacutine]	110% and 102%	101	103	101	108	103	101	104
c1cc2c(cc1[C@H]1OC[C@H]3[C@@H]1CO[C@H]3c1ccc3c(c1)OCO3)OCO2 [Asarinin]	99.6% and 99.4%	102	91.7	104	100	103	89.1	89.4
COC1CC(OC2CCC3(C)C4CCC5(C)C(C6=CC(=O)OC6)CCC5(O)C4CCC3(O)C2)OC(C)C1OC1OC(CO)C(O)C(O)C1O (stereo unspecified) [Periplocin]	8.96% and 10.7%	11.7	11.5	4.97	3.28	0.9	1.16	4.41
CC[C@H]1CN2CC[C@H]1C[C@H]2[C@H](O)c1ccnc2ccc(OC)cc12 [Hydroquinine]	102% and 101%	103	97.5	111	87.8	106	100	110
CN(C)CCc1ccc(O)cc1 [Hordenine]	104% and 106%	103	108	106	101	109	107	94.8
COc1ccc2c(c1OC)CC1c3c(cc4c(c3-2)OCO4)CCN1C (stereo unspecified) [Crebanine]	93.7% and 93.3%	95.9	80.5	83	95.9	93.4	80.6	84.5
CC[C@H]1CN2CC[C@]3(C(=O)Nc4ccccc43)[C@@H]2C[C@@H]1/C(=C\OC)C(=O)OC [Rhynchophylline]	93.2% and 97.5%	89.5	80.4	77.7	88.9	88.3	86.7	88.5
